Most compounds without a hit are left out; they make up all but 1.2% or so of the library.
RGS16-Gao HTS – RGS16-Galphao interaction regulator (human); bead-based flow cytometry RGS16-Galphao binding, fluorescence; actives lie on both sides; binding response (% of control), % at 10 µM; actives 0.38% (n = 220,000); AID 1441;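 note: Galphao activated by GDP with aluminum fluoride before binding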
RGS8-Gao – modulates binding of RGS8 to human Galphao; P09471; multiplexed bead flow cytometry; actives lie on both sides; response (percent of control binding), % at 10 µM; actives 0.34% (n = 220,000); AID 1423; in the data active = response below about 60% or above about 140%; inactive = in between;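 note: Galphao activated as the GDP aluminium fluoride complex binding bead-coupled RGS8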
Target sequence (P09471 whole entry, looked up): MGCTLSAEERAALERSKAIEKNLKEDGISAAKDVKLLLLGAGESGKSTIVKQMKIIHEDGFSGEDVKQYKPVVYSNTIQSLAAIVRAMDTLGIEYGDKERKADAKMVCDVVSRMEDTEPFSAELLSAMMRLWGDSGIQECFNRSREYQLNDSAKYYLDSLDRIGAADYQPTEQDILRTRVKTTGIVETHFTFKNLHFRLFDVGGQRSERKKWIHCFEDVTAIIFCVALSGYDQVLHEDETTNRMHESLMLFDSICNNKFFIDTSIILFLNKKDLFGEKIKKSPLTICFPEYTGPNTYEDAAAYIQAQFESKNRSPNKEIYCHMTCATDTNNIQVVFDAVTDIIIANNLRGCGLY
RGS7-Gao – human RGS7-Galphao interaction regulation | P09471 | Multiplexed bead flow cytometry, RGS7-Galphao binding; actives lie on both sides | binding response (% of control), % at 10 µM | actives 0.35% (n = 220,000) | AID 1439; in the data active = binding response below about 49% or above about 150%; inconclusive = no clear call, values can overlap the other calls; inactive = in between;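 note: fluorescent Galphao held in activated GDP-AlF4 state binding bead-coupled RGS7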
Avidin bead fluor – compound fluoresces at 488/530 nm on avidin beads | compound fluorescence 488/530 nm, flow cytometry; hits give high values | fluorescence (KMESF) at 10 µM | actives 0.38% (n = 220,000) | AID 1775; in the data active = fluorescence above about 47
GSH bead fluor – GSH bead compound fluorescence profile; GSH beads flow cytometry, compound fluorescence 488/530 nm; hits give high values; fluorescence (KMESF) at 10 µM; actives 0.25% (n = 190,000); in the data active = fluorescence above about 89;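 note: glutathione beads carrying GST-tagged Bcl family fusion proteins plus one bare bead set; values are compound well signal with DMSO vehicle wells as background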
RGS4-Gao reg – human RGS4-Galphao interaction regulation. P09471. actives 0.33% (n = 220,000). AID 1415. Multiplexed bead flow cytometry, RGS4-Galphao binding; actives lie on both sides. binding response (% of control), % at 10 µM; in the data active = binding response below about 49% or above about 150%; inactive = in between;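 note: fluorescent Galphao activated with aluminum fluoride binding bead-coupled RGS4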
RGS4-Gao HTS – regulators of human RGS4-Galphao interaction; actives 99% (n = 1,600); multiplexed bead flow cytometry, RGS–Galpha-o binding; RGS4–Galpha-o binding response, % at 10 µM; shares compounds with RGS16-Gao HTS;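 note: fluorescently labeled Galpha-o bound to GDP with aluminium fluoride binding biotinylated RGS beads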
Avidin counter – interferes with biotinylated probe binding to avidin beads; shares compounds with RGS16-Gao HTS; streptavidin beads, fluorescein-biotin binding, flow cytometry; inhibition, % at 10 µM; 1,700 tested, under 10 active; AID 1783;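 active = inhibition above 50%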;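 note: median green fluorescence of gated singlet beads compared with DMSO control wells; 0% = DMSO wells and 100% = complete loss of bead fluorescence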
RGS8-Gao single – confirmation of regulators of human RGS8-Galphao interaction; actives 3% (n = 1,700); bead-based flow cytometry RGS8-Galphao binding, fluorescence; actives lie on both sides; shares compounds with RGS16-Gao HTS; binding response (% of control), % at 10 µM; in the data active = binding response below about 72% or above about 130%; inactive = in between;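 note: Galphao activated as GDP AlF4 complex before binding bead RGS8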
RGS7-Gao single – confirmation of regulators of human RGS7-Galphao interaction; shares compounds with RGS16-Gao HTS; bead-based flow cytometry RGS7-Galphao binding; actives lie on both sides; response (percent of control binding), % at 10 µM; actives 7.8% (n = 1,700); AID 1837; in the data active = response below about 75% or above about 130%; inactive = in between;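 note: fluorescent Galphao activated with GDP and aluminum fluoride binding bead-coupled RGS7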
RGS16-Gao single – RGS16-Galphao interaction regulation, single point confirmation. response (% of control binding), % at 10 µM. bead-based flow cytometry, RGS16-Galphao binding; actives lie on both sides. shares compounds with RGS16-Gao HTS. actives 4% (n = 1,700); in the data active = response below about 74% or above about 130%; inactive = in between;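 note: Galphao activated as the GDP aluminium fluoride complex binding bead-coupled RGS16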
RGS4-Gao single – confirmation of regulators of human RGS4-Galphao interaction | AID 1840 | RGS4-Galphao binding, multiplexed bead flow cytometry; actives lie on both sides | shares compounds with RGS16-Gao HTS | actives 4% (n = 1,700) | binding response (% of control), % at 10 µM; in the data active = binding response below about 74% or above about 130%; inactive = in between
RGS19-Gao conf – RGS19-Galphao interaction regulation, single point confirmation; response (percent of control binding), % at 10 µM; bead-based flow cytometry RGS19-Galphao binding; actives lie on both sides; shares compounds with RGS16-Gao HTS; actives 5% (n = 1,700); AID 1841; in the data active = response below about 50% or above about 160%; inactive = in between;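 note: 100% = no compound control and 0% = blank background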
Target sequence (P09471 whole entry, looked up): as above
Target sequence (P49795 whole entry, looked up): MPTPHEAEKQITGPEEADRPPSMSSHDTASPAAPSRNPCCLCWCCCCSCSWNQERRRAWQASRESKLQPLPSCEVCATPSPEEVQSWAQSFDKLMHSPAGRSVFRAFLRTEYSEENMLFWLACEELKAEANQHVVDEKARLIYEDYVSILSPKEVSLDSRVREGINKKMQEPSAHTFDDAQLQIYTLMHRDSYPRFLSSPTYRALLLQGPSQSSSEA
Numbers without * were called inactive; ? = inconclusive; / = no result given; [ ] = dose if it differs, or a comment. Unless noted, the rule behind the calls is not given here.

SMILES	RGS16-Gao HTS	RGS8-Gao	RGS7-Gao	Avidin bead fluor	GSH bead fluor	RGS4-Gao reg	Avidin counter	RGS8-Gao single	RGS7-Gao single	RGS16-Gao single	RGS4-Gao single	RGS19-Gao conf	others
CCc1ccc(C2CC(c3ccco3)=NN2S(C)(=O)=O)cc1 (configuration not stated)	/	/	/	/	18	/	-1	99	105	98	100	92
COc1ccc(-c2cn3c(C)c(C(=O)Nc4cccc(C)n4)sc3n2)cc1	105	97	181*[activator]	198*	22	110	0	93	95	89	90	91	RGS4-Gao HTS=110*
COC(=O)c1cc(NC(=O)CN2C(=O)CSC2=O)ccc1Cl	111	97	109	15	11	105	/	/	/	/	/	/
Cc1nc2ccccc2c(=O)n1NC(=O)c1cccnc1Cl	97	101	96	6	11	101	/	/	/	/	/	/
COc1cc(C(=O)Nc2ccc(N(C)C)cc2)cc(OC)c1OC	98	100	98	7	6	99	/	/	/	/	/	/
O=C(O)CCNC(=O)C12CC3CC(CC(C3)C1)C2	102	99	100	11	15	96	/	/	/	/	/	/
Cc1ccc(C(=O)Nc2ccc(S(=O)(=O)N3CCc4ccccc43)cc2)o1	95	97	97	8	11	98	/	/	/	/	/	/
COc1ccc(Nc2nnc(C)c(=O)[nH]2)c(OC)c1	102	101	?	6	/	101	/	/	/	/	/	/
COC(=O)c1ccccc1NC(=O)CSc1nnc(-c2cccc(NC(C)=O)c2)n1C	101	97	101	16	26	98	/	/	/	/	/	/
CCCC(=O)Nc1cccn(Cc2ccccc2Br)c1=O	/	/	/	/	39	/	0	100	102	100	99	114
Cc1ccc(S(=O)(=O)N2CCN(S(=O)(=O)c3ccc4c(c3)OCCO4)CC2)cc1	50	58*	52	8	24	55	-2	100	103	104	105	105	RGS4-Gao HTS=55*
CCN(CC)NC(=S)Nc1ccccc1	115	107	105	11	35	106	/	/	/	/	/	/
CC1=NN(C(C#N)c2ccc(F)cc2)C(C)(C)C1 (configuration not stated)	45	58*	44*	4	16	50*	0	104	111	107	109	103
COc1ccc(NC(=O)CSc2ccccn2)cc1OC	102	101	99	15	29	100	/	/	/	/	/	/
COc1cccc(Cn2c(C3CC3)nc3ccc(NC(=O)c4ccco4)cc3c2=O)c1	134	76	579*[activator]	603*	9	77	0	102	106	104	102	99	RGS4-Gao HTS=77*
O=C(N[C@@H](Cc1ccc(O)cc1)C(=O)O)c1ccc(C(F)(F)F)cc1	123	105	152*[activator]	6	19	138	0	97	98	99	101	106	RGS4-Gao HTS=138*
COc1ccccc1NC(=O)C1CCCCC1	100	97	158*[activator]	90*	26	107	/	/	/	/	/	/	RGS4-Gao HTS=107*
CN=c1scc(C)n1/N=C/c1ccc(O)c(O)c1O	30	48*	53	6	8	64	-2	71*	57*	64*	77	29*	RGS4-Gao HTS=64*
CC(C)CCN1CCN(Cc2nc3c(s2)CCCC3)CC1CCO (configuration not stated)	30	38*	27*	2	13	40*	-1	115	110	117	103	105
CCOC(=O)CN(C(=O)CSc1nnc2c(n1)[nH]c1ccccc12)c1ccccc1	97	101	98	3	22	102	/	/	/	/	/	/
C=CCSC1=NC(N)=C(C#N)C2(CCCCC2)C1C(N)=O (configuration not stated)	36	86	86	18	19	91	/	/	/	/	/	/
CCCn1c(NCc2c[nH]c3ccccc23)nc2ccccc21	316	143*[activator]	103	9	48	104	0	95	86	92	93	73	RGS4-Gao HTS=104*
Cn1c(NCc2cc(Br)ccc2O)nc2ccccc21	291	141*[activator]	116	7	6	119	-2	95	72*	85	85	80	RGS4-Gao HTS=119*
N#CCCSCc1ccc(C(=O)O)o1	101	100	104	17	25	99	/	/	/	/	/	/
CCCOc1ccc(C(CC(=O)O)NC(=O)c2cccs2)cc1 (configuration not stated)	99	101	103	33	27	100	/	/	/	/	/	/
SMILES	RGS16-Gao HTS	RGS8-Gao	RGS7-Gao	Avidin bead fluor	GSH bead fluor	RGS4-Gao reg	Avidin counter	RGS8-Gao single	RGS7-Gao single	RGS16-Gao single	RGS4-Gao single	RGS19-Gao conf	others
Cc1ccc(S(=O)(=O)N(CC(=O)N2CCCCCC2)c2ccccc2)cc1	101	101	99	9	34	100	/	/	/	/	/	/
COc1cc(C(=O)Nc2ccc3c(c2)CCN3C(C)=O)cc(OC)c1OC	170	109	186*[activator]	21	34	207*[activator]	0	107	112	111	106	118
COc1ccc(C2CC(c3ccccc3)=NN2C(=S)Nc2ccccc2)cc1 (configuration not stated)	104	102	109	25	9	104	/	/	/	/	/	/
NCC(c1ccccc1)(c1ccccc1)c1ccccc1	24*	79	97	9	4	98	0	102	98	102	98	103	RGS4-Gao HTS=98*
Cc1ccc(N2CN(Cc3cccnc3)CNC2=S)cc1	102	102	102	17	17	105	/	/	/	/	/	/
Cc1ccc(C)n1-c1cccc(N)c1	54	82	73	12	9	49*	-1	100	99	101	96	110
Cc1cccc2cc(CNCc3ccccc3)c(Cl)nc12	104	101	97	8	8	98	/	/	/	/	/	/
